Experiments:
Test in all cases: log2 ratio of Biotin-Ahx-Ub-VS probe labelling (fragment/DMSO); higher = less target engagement (more negative = stronger competition), active = hit call of the paper (q ≤ 0.05, log2 ratio ≤ -1)
Settings in all cases: compound concentration: 200 uM; treatment time: 3 h
OTUD6B = biological target: T1, OTUD6B (UniProt Q8N6M0)
T1 sequence (whole entry): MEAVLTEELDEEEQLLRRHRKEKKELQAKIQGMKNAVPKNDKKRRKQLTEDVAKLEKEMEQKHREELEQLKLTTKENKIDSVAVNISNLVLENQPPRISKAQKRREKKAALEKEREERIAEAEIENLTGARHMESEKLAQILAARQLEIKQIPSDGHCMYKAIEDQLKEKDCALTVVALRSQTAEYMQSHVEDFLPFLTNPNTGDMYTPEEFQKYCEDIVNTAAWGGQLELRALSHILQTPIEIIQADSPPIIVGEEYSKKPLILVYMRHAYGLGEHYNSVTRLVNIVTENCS
Summary of the method: (§1)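 Average log2 ratios of fragment over vehicle were obtained by unpaired t-test from global-median-normalised Spectronaut label-free quantities. Proteins with ≥2 unique peptides were included. HEK293T lysate (495 µg per sample) was treated in triplicate with fragment at 200 µM or vehicle for 3 h, then with Biotin-Ahx-Ub-VS at 0.5 µM final for 1 h, and labelled DUBs were NeutrAvidin-enriched and run by diaPASEF LC-MS/MS.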

OTUD7B = biological target: T2, OTUD7B (UniProt Q6GQQ9)
T2 sequence (whole entry): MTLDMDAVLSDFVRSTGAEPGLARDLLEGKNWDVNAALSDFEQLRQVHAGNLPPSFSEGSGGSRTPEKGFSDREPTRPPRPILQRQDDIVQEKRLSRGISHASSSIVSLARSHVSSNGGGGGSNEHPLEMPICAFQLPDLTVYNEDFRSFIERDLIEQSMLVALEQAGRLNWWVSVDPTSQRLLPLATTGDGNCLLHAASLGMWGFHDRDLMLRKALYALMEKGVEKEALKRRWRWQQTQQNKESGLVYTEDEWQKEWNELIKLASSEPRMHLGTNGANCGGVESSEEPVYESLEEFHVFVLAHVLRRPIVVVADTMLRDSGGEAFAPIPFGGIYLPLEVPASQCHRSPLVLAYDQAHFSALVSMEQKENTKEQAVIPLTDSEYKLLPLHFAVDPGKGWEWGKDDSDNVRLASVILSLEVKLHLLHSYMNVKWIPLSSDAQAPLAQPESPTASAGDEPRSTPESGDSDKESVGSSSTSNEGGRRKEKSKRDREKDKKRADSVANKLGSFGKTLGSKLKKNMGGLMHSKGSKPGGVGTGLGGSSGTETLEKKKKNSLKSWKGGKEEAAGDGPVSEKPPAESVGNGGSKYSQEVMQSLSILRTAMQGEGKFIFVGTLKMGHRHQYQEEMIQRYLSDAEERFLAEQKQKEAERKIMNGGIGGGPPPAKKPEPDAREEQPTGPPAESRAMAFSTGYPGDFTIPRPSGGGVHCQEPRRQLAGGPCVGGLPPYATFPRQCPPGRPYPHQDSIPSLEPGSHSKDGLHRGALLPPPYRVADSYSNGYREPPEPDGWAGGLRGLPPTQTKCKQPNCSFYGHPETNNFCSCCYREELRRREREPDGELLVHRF
Summary of the method: as §1

PRPF8 = PRPF8 (UniProt Q6P2Q9)
Summary of the method: as §1

PSMD7 = biological target: T3, PSMD7 (UniProt P51665)
T3 sequence (whole entry): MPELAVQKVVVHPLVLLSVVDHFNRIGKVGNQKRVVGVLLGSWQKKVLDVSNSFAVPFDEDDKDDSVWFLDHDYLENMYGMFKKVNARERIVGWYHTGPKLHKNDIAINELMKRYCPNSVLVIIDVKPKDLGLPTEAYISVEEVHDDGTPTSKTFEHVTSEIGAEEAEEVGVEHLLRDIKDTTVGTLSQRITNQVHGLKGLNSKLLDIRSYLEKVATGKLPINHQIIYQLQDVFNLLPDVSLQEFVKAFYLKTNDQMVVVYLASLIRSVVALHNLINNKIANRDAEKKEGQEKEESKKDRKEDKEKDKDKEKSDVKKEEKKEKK
Summary of the method: as §1

UCHL1 = UCHL1 (UniProt P09936)
UCHL1, sequence (P09936 whole entry, looked up): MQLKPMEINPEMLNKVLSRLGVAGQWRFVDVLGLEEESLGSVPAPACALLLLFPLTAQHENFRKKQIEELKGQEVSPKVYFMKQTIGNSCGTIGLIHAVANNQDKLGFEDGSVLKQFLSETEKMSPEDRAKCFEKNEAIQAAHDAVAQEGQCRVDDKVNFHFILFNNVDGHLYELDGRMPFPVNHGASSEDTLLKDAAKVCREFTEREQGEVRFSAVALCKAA
Summary of the method: as §1

UCHL3 = biological target: T4, UCHL3 (UniProt P15374)
T4 sequence (whole entry): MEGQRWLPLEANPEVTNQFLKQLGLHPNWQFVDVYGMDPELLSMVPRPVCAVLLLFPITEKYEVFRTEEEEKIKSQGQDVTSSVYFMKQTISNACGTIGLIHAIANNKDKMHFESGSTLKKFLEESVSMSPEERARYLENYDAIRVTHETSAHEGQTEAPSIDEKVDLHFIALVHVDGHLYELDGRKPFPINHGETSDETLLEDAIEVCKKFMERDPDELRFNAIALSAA
Summary of the method: as §1

UCHL5 = biological target: T5, UCHL5 (UniProt Q9Y5K5)
T5 sequence (whole entry): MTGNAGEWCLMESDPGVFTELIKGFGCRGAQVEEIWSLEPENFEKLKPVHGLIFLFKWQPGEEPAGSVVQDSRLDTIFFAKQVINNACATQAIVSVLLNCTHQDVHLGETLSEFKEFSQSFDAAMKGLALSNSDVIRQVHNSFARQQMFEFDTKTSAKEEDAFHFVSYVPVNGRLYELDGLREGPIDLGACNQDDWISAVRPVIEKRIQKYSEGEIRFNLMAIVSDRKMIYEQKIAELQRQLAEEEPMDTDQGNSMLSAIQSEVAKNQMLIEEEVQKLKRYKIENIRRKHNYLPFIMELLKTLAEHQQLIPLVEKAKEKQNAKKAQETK
Summary of the method: as §1

USP10 = USP10 (UniProt Q14694)
USP10, sequence (Q14694 whole entry): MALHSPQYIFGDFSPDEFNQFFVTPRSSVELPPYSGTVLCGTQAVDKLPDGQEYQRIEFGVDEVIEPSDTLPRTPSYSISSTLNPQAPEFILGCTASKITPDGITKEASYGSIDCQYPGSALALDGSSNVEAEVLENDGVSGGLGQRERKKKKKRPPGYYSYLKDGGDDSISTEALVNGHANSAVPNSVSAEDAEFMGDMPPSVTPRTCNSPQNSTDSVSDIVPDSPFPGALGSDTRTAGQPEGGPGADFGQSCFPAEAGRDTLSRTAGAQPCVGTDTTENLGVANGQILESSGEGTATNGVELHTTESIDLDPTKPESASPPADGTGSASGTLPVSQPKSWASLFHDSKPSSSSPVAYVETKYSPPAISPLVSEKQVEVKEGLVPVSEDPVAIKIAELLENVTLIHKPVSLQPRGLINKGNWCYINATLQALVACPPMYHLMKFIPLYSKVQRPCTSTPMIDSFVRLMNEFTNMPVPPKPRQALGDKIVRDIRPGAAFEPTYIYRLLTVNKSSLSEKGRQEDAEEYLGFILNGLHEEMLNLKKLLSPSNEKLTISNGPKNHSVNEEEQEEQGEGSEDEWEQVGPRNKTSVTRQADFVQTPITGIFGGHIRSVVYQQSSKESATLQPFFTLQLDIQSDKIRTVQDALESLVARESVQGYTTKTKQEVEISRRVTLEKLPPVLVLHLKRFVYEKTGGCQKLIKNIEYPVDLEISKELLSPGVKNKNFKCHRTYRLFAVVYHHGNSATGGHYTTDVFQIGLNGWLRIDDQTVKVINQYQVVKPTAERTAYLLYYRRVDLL
Summary of the method: as §1

USP15 = biological target: T6, USP15 (UniProt Q9Y4E8)
T6 sequence (whole entry): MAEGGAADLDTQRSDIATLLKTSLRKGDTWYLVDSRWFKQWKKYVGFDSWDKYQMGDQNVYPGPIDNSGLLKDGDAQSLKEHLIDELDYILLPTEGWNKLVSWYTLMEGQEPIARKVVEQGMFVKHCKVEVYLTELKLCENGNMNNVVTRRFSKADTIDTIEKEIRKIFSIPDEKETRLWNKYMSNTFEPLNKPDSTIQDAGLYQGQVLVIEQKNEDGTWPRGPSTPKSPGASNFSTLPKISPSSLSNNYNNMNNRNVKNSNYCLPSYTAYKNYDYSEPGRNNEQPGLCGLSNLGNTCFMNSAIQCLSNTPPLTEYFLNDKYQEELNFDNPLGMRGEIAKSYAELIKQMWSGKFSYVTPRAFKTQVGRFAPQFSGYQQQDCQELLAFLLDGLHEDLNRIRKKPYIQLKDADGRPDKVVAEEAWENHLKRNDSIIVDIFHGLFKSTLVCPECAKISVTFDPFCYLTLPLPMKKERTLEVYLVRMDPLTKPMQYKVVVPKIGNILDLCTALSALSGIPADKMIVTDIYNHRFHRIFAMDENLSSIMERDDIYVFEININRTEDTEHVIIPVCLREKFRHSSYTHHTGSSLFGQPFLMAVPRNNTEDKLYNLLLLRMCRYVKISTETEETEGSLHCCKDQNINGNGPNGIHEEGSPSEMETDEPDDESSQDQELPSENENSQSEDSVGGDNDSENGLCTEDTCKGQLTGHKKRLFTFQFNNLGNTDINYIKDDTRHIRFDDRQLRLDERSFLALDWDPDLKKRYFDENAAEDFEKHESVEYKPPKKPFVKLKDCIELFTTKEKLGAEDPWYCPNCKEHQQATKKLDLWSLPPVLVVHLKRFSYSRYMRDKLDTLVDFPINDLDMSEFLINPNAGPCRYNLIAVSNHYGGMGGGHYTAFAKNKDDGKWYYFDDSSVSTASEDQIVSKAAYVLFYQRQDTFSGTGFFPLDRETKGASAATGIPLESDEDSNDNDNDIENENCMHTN
Summary of the method: as §1

USP16 = USP16 (UniProt Q9Y5T5)
USP16, sequence (Q9Y5T5 whole entry, looked up): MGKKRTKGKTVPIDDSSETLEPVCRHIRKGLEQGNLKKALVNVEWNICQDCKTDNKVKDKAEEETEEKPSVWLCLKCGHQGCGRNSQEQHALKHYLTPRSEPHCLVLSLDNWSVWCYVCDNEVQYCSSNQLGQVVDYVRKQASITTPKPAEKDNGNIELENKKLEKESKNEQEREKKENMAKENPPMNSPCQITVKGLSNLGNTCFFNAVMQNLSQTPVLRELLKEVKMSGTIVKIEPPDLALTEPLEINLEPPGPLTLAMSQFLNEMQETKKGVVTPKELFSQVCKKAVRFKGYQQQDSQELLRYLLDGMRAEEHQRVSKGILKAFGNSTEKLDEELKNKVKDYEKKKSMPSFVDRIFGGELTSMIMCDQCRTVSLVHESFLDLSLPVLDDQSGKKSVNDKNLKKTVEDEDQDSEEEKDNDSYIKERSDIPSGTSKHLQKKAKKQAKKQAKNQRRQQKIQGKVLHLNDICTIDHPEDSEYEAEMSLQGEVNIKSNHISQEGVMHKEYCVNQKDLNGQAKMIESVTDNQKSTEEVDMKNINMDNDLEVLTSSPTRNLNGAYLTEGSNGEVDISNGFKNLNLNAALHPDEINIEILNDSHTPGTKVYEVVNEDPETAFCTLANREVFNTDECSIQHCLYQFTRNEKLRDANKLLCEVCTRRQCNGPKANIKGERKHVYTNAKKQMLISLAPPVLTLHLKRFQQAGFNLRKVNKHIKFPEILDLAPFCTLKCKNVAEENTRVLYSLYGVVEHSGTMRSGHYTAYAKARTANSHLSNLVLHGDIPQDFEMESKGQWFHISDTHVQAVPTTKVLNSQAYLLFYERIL
Summary of the method: as §1

Measured: log2 ratio of Biotin-Ahx-Ub-VS probe labelling

Cl.O=C(CCl)N1CC(c2ccc(Br)cn2)C1
inactive: OTUD6B -0.116 | PRPF8 0.0941 | PSMD7 -0.394 | UCHL3 -0.211 | UCHL5 -0.254 | USP10 -0.0353 | USP15 -0.409 | USP16 -0.253
active: OTUD7B -1.18 | UCHL1 -1.41

— the supplement of paper PMC11732987, “Enantioselective OTUD7B fragment discovery through chemoproteomics screening and high-throughput optimisation” (Communications Chemistry, 2025)
